Screening data deposited in PubChem BioAssay by The Scripps Research Institute Molecular Screening Center.
Most compounds without a hit are left out; they make up all but 4.1% or so of the library.
hgDAF-12 ag = activates the H. glycines DAF-12 receptor ligand-binding domain; AID 687014; hit rate 1.8% among 370,000; activation, % at 6.8 µM; HEK293 GAL4-hgDAF12 UAS-luciferase reporter, agonist luminescence; normalized to butyrate control;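 active = activation above a cutoff set at the mean of all screened compounds plus 3 SD, cut at about 10% in these data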
DAX1 inh-1 = inhibits human nuclear receptor DAX1 | hit rate 0.99% among 340,000 | HEK293 Gal4-DAX1 luciferase reporter, luminescence | inhibition, % at 6.75 µM | AID 504766;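 active = inhibition above the mean over all tested compounds plus 3 SD, cut at about 4.2% in these data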;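 also: inhibition shows as a rise in luminescence from relieved DAX1 repression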
Target sequence (P51843 207-470 limits assumed): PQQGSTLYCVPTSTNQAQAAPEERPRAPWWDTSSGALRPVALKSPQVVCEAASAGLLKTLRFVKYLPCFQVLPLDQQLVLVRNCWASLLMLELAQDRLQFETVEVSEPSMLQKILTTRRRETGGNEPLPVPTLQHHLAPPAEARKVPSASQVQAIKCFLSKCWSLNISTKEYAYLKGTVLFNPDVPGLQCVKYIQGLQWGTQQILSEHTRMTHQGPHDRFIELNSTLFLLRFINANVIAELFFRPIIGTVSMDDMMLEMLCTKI
ssDAF12 agonist = S. stercoralis DAF-12 activation, primary screen; hit rate 1% among 370,000; HEK293 ssDAF-12/GRIP1 lit1-tk-luc reporter, luminescence; % of 3 µM dafachronic acid response; activation, % at 6.8 µM;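 active = activation above the mean over all tested compounds plus 3 SD, cut at about 0.9% in these data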
hcDAF12 agonist = activates DAF-12 receptor from parasite H. contortus; HEK293 hcDAF-12 lit1-tk-luc reporter, luminescence; 0% DMSO, 100% Δ7-dafachronic acid; activation, % at 6.8 µM; hit rate 1.4% among 370,000; AID 652067;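 active = activation above the mean of all tested compounds plus 3 SD, cut at about 5.5% in these data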
DAX1 inh-2 = DAX1 (NR0B1) inhibition, primary screen; hit rate 1.1% among 370,000; inhibition, % at 6.8 µM; AID 652010; HEK293T StAR-luciferase reporter, SF-1/DAX-1 repression relief;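 active = inhibition above the mean over all tested compounds plus 3 SD, cut at about 3.6% in these data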;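 also: higher inhibition means more luminescence from relief of DAX-1 repression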
Of the large screens only hits and unclear results are named; the others gave an inactive call.

Clc1ccc(-c2nc(-c3ccccn3)no2)cc1Cl	hgDAF-12 ag 12, DAX1 inh-2 3.6
Cc1ccc(C(=O)N=c2sccn2C)cc1S(=O)(=O)N1CCOCC1	DAX1 inh-2 3.7
Cc1ccc(C(=O)COC(=O)c2ccco2)cc1C	ssDAF12 agonist 1.0
CNc1nc(N)c([N+](=O)[O-])c(NCC2CCCO2)n1 (stereo not drawn)	DAX1 inh-1 5.2
CC(=O)c1cc2c(cc1N/C(=N/S(=O)(=O)c1ccccc1)c1ccc(Cl)cc1)OCO2	ssDAF12 agonist 1.6
O=C(CSc1ccccn1)N/N=C/c1c[nH]c2ccccc12	hcDAF12 agonist 5.8
O=C(CCc1nnc(CCCc2ccccc2)o1)N1CCCCCC1	DAX1 inh-1 5.0
C[C@H](O)[C@@H]1CN2CCc3ccc(N4CCOCC4)cc3[C@@H]2C[C@@H]1N(C)CC1CCCCC1	none (no result: DAX1 inh-1)
Cc1ccccc1NC(=O)N(C)[C@H]1C[C@H]2c3[nH]c4c(-c5ccc6c(c5)OCO6)cccc4c3CCN2C[C@H]1[C@H](C)O	none (no result: DAX1 inh-1)
COc1cc(NC(=O)c2nnn(Cc3ccc(SC)cc3)c2N)cc(OC)c1	DAX1 inh-1 4.2
O=C(O)CC(NC(=O)c1ccccc1NC(=O)c1ccccc1)C(=O)O (stereo not drawn)	none
Nc1nc2c(Cl)cc(Cl)cc2s1	none
COc1ccccc1OCc1nnc(SCC(=O)Nc2ccc(N3CCOCC3)cc2)n1C	DAX1 inh-1 4.8
COc1ccc(S(=O)(=O)N(C)[C@H]2C[C@H]3c4cc(Oc5ccccc5C)ccc4CCN3C(=O)[C@H]2[C@H](C)O)cc1	none
COc1ccc(/C=N/NC(=O)C[n+]2ccccc2)c(OC)c1OC	none
CC(NC(=O)C1CCCC1)c1ccccc1 (stereo not drawn)	none
COc1cccc(C2c3[nH]c4ccccc4c3CCN2Cc2cnc(C)s2)c1OC (stereo not drawn)	ssDAF12 agonist 1.1
O=C(Nc1ccccc1)c1ccc(NCCc2ccccc2)c([N+](=O)[O-])c1	none
CSc1nc2ccc(NC(=O)c3cc4ccccc4o3)cc2s1	hgDAF-12 ag 12
CCCCOC(=O)Nc1nnc(C(C)C)s1	hgDAF-12 ag 11.1, DAX1 inh-1 5.7
Cc1ccc(-c2noc(-c3ccccc3C(=O)N3CCN(C)CC3)n2)cc1	hcDAF12 agonist 6.6
Clc1ccc(-c2csc(N/N=C/c3ccco3)n2)cc1	DAX1 inh-1 6.2
CCCN(CCC)CC(O)CN1C(=O)NC(C)(C)C1=O (stereo not drawn)	none
Cc1cc(NC(=O)CSc2nc3c(C)cccc3cc2C#N)no1	none
c1ccc2c(c1)Nc1cc3ccccc3cc1S2	hcDAF12 agonist 6.5
O=C(NCc1ccco1)C1CCCN(S(=O)(=O)c2cccs2)C1 (stereo not drawn)	none (no result: DAX1 inh-1)
Cc1cnc(NC(=O)CCc2ccccc2)s1	none
Cc1ccc(CNC(=O)CSCc2ccccc2F)cc1	hgDAF-12 ag 13
CCOc1ccc(N(CC(=O)Nc2c(C)n(C)n(-c3ccccc3)c2=O)S(=O)(=O)c2cccc3cccnc23)cc1	none (no result: DAX1 inh-1)
O=C(Nc1ccc(-n2cnnn2)cc1)c1cn2ccccc2n1	none (no result: hgDAF-12 ag, ssDAF12 agonist, hcDAF12 agonist, DAX1 inh-2)
CC(C)(C)OC(=O)/C=C/[C@@H](CCCCl)Sc1ccc(C(C)(C)C)cc1	none (no result: DAX1 inh-1)
O=C(C1CCC(C(=O)N2CCc3ccccc32)CC1)N1CCc2ccccc21 (stereo not drawn)	none
COc1cc(Cl)ccc1OCc1cc(C(=O)N(C)CCc2cnn(C)c2)no1	hgDAF-12 ag 12, hcDAF12 agonist 6.1
Nc1ccc(OCc2ccccc2)cc1[N+](=O)[O-]	hgDAF-12 ag 11
C[C@@H]1C=CCCO[C@]12C(=O)N(Cc1ccccc1C(F)(F)F)c1ccccc12	none (no result: DAX1 inh-1)
COc1ccc(-c2ccc3c(n2)CCCN3S(=O)(=O)c2ccccc2)cc1	none (no result: DAX1 inh-1)
Cc1cc(C)cc(C(=O)NC(CC(N)=O)c2ccc(NC3CCCCC3)c([N+](=O)[O-])c2)c1 (stereo not drawn)	none
NC(=O)[C@@H]1CCCN1C(=O)[C@@H](Cc1ccccc1)NC(=O)[C@H]1O[C@@H](n2ccc(=O)[nH]c2=O)[C@H](O)[C@@H]1O	none (no result: DAX1 inh-1)
COc1ccc(C2c3[nH]c4ccccc4c3CCN2C(=O)Cc2nonc2C)c(F)c1 (stereo not drawn)	hcDAF12 agonist 5.7
CCN1C(=O)/C(=C2\SC(N3CCOCC3)=NC2=O)c2ccccc21	none
CC(=O)Nc1ccc(/C=N/OCC(=O)Nc2ccc(C)cc2)cc1	hgDAF-12 ag 11.5
COc1ccc(C(=O)N(C)[C@H]2C[C@H]3c4[nH]c5c(-c6ccccc6)cccc5c4CCN3C(=O)[C@H]2[C@H](C)O)cc1	none (no result: DAX1 inh-1)
Cc1cccc(-c2nsc(SCC(=O)NCc3ccco3)n2)c1	none
Cc1cccc(Nc2nnc(SCC(=O)Nc3ccccc3[N+](=O)[O-])s2)c1	DAX1 inh-1 4.4
O=C(O)C(Cc1ccccc1)N1C(=O)c2ccccc2C1=O (stereo not drawn)	none
O=C(NNC(=O)C1CC1c1ccccc1)c1cccc([N+](=O)[O-])c1 (stereo not drawn)	none
CN(Cc1ccccc1)S(=O)(=O)c1cccc(C(=O)OCc2ccccc2)c1	none (no result: DAX1 inh-1)
COc1cc(NC(=O)C(C)C)ccc1NC(=O)c1cc2ccccc2o1	DAX1 inh-1 6.1
CCCCOC(=O)c1ccc(NC(=O)c2ccoc2C)cc1	hgDAF-12 ag 11.6
COc1cc(CC(=O)O)c([N+](=O)[O-])cc1OC	none
COc1ccc2nc(Cl)c(/C=N/Nc3ccccn3)cc2c1	DAX1 inh-2 4.1
Cn1c(SCC(=O)NCc2ccccc2)ncc(C(=O)Nc2ccccc2)c1=O	ssDAF12 agonist 1.0
O=C1CC2c3ccccc3C1C1C(=O)N(Cc3ccccc3)C(=O)C21 (stereo not drawn)	none
CC(C)(C)OC(=O)N/N=C\C=C\c1ccc2c(c1)OCO2	hgDAF-12 ag 12.6
Clc1ccsc1-c1csc(-c2cccnc2)n1	none
CNC(=O)C[C@H]1C(=O)N(c2ccc(OC)cc2)C[C@@H]1C	none
Cc1noc(C(=O)Nc2ccc(F)c(Cl)c2)c1Cl	none
Oc1cccc(C2c3[nH]c4ccccc4c3CCN2Cc2ccoc2)c1 (stereo not drawn)	ssDAF12 agonist 1.4
CCCC(=O)N1CCC[C@]2(CC[C@@H](CCC(=O)N(CC)CC)O2)C1	none (no result: DAX1 inh-1)
O=C(NC1CCC1)c1ccc(C#Cc2cccc(F)c2)nc1	hgDAF-12 ag 11.0 (no result: DAX1 inh-1)
C#CCOC(=O)C[N+](C)(C)CC#Cc1ccccc1	DAX1 inh-1 8.6
O=C(NCC(O)CN1CCOCC1)c1ccc([N+](=O)[O-])cc1 (stereo not drawn)	DAX1 inh-1 6.2
COc1cc(OC)cc(C(=O)NCC2CCN(C(=O)C(=O)c3cccs3)CC2)c1	none (no result: DAX1 inh-1)
O=c1c2ccccc2sn1-c1ccc(S(=O)(=O)N2CCCCC2)cc1	ssDAF12 agonist 1.1
O=C(/C=C/c1ccc(Cl)cc1Cl)N1CCc2ccccc21	hgDAF-12 ag 13
COc1ccc(C(=O)N/N=C\c2ccoc2)cc1	none
